# Test results as given in paper PMC7862700, “An all-to-all approach to the identification of sequence-specific readers for epigenetic DNA modifications on cytosine”.
# Experiments:
# Assay in all cases: DAPPL (digital affinity profiling via proximity ligation, sequencing); 10 mM Tris-HCl pH 7.5, 50 mM NaCl, 1 mM DTT, 4% glycerol, room temperature, 30 min; GST-TFs on glutathione beads, 16-mer random dsDNA library, 0.1% formaldehyde crosslink after washing; high values mean tight binding
# FEV = target: T1, FEV (Homo sapiens, UniProt Q99581 1-238); conditions: protein: recombinant; tags: N-terminal GST; dsDNA, one strand shown
# T1 sequence: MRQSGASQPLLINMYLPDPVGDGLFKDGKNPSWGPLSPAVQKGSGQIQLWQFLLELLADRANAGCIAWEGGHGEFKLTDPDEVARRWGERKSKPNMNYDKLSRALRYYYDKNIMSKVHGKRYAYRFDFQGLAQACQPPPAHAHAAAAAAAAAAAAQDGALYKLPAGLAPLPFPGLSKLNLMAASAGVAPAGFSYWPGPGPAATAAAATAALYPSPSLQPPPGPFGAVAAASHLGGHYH
# Summary of the method: (§1)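 After expression in yeast as GST fusions, human transcription factors were bound to glutathione beads, DNA-barcoded and mixed with a tag-only sample. The pools were incubated with 200 nmole of a 16-mer random double-stranded DNA library in Tris/NaCl/DTT/glycerol buffer (30 min, room temperature), washed and crosslinked with 0.1% formaldehyde. Proximity ligation with BsaI/T4 ligase ran for 1 h at 37 °C, before PCR amplification and sequencing on an Illumina NextSeq500. Binding signal is a hexamer's read frequency for a factor divided by its frequency for the tag-only sample.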
# ETV5 = ETV5 (Homo sapiens, UniProt P41161 1-510); conditions: protein: recombinant; tags: N-terminal GST; dsDNA, one strand shown
# Chain of ETV5 (P41161 whole entry): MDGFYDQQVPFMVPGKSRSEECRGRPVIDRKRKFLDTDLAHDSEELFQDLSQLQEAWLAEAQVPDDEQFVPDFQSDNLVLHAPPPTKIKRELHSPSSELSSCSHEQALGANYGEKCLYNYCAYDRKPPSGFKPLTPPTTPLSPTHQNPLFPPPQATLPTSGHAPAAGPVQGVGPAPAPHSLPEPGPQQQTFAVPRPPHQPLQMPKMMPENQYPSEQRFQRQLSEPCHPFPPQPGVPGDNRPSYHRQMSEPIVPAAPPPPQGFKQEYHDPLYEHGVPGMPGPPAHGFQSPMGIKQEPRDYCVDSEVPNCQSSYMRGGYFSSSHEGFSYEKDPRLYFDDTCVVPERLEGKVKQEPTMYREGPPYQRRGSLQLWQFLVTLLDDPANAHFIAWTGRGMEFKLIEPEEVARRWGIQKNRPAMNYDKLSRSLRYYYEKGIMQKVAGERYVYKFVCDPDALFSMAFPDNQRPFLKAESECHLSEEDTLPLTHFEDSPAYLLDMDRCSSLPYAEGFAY
# Summary of the method: as §1
# HSF1 = HSF1 (Homo sapiens, UniProt Q00613 1-529); conditions: protein: recombinant; tags: N-terminal GST; chain copies: 3; dsDNA, one strand shown
# Chain of HSF1 (Q00613 whole entry): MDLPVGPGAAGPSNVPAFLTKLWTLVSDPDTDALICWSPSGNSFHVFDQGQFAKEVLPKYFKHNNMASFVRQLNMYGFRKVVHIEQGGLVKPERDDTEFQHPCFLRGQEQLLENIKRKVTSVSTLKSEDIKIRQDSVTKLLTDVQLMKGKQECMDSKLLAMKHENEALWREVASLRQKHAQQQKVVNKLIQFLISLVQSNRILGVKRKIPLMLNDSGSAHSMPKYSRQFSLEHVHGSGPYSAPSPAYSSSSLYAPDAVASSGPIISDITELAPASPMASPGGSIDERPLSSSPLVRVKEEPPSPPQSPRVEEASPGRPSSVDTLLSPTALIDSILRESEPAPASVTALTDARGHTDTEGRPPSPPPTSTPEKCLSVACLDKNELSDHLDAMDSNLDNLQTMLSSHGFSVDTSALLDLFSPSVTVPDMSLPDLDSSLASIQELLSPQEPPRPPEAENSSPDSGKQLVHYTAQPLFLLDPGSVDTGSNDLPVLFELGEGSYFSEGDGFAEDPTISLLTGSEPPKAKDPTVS
# Summary of the method: as §1
# SPIC = target: T2, SPIC (Homo sapiens, UniProt Q8N5J4 1-248); conditions: protein: recombinant; tags: N-terminal GST; dsDNA, one strand shown
# T2 sequence: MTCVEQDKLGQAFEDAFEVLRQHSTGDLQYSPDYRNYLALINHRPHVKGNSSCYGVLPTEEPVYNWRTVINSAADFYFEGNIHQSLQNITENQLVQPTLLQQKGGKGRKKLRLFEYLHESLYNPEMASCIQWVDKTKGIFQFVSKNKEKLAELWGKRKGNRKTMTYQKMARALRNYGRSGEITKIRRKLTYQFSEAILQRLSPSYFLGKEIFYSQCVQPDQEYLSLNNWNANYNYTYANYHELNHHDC
# Summary of the method: as §1
# ELF4 = ELF4 (Homo sapiens, UniProt Q99607 1-663); conditions: protein: recombinant; tags: N-terminal GST; dsDNA, one strand shown
# Chain of ELF4 (Q99607 whole entry): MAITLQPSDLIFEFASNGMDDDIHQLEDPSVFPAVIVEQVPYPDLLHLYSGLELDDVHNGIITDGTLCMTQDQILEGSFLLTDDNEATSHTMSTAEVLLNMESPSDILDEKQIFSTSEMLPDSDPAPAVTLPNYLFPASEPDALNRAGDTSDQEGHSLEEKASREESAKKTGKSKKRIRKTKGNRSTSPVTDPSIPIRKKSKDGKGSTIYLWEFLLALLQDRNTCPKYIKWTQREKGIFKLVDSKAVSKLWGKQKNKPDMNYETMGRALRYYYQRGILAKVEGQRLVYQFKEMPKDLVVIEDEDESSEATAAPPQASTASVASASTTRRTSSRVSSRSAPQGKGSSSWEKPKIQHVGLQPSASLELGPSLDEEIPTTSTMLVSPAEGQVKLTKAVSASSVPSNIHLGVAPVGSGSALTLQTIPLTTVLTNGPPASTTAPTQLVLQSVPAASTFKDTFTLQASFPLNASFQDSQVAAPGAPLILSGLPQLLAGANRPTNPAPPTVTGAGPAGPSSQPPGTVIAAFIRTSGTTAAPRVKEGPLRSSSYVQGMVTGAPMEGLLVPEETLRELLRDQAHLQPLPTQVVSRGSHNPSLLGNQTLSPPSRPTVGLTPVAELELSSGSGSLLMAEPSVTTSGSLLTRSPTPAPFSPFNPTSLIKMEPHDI
# Summary of the method: as §1
# ELK4 = target: T3, ELK4 (Homo sapiens, UniProt P28324-2 1-405); conditions: protein: recombinant; tags: N-terminal GST; dsDNA, one strand shown
# T3 sequence: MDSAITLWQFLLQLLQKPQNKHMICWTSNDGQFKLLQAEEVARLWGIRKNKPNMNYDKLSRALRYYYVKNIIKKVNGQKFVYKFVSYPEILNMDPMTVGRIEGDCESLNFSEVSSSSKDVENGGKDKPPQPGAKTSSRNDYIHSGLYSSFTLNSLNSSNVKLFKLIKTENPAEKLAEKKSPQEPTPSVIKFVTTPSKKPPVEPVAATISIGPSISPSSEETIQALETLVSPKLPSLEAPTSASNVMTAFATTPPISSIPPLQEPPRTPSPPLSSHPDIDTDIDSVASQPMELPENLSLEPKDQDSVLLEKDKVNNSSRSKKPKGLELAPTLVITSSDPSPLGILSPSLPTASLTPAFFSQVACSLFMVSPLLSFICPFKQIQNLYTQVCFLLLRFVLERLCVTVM
# Summary of the method: as §1
# ETV2 = target: T4, ETV2 (Homo sapiens, UniProt O00321 1-342); conditions: protein: recombinant; tags: N-terminal GST; dsDNA, one strand shown
# T4 sequence: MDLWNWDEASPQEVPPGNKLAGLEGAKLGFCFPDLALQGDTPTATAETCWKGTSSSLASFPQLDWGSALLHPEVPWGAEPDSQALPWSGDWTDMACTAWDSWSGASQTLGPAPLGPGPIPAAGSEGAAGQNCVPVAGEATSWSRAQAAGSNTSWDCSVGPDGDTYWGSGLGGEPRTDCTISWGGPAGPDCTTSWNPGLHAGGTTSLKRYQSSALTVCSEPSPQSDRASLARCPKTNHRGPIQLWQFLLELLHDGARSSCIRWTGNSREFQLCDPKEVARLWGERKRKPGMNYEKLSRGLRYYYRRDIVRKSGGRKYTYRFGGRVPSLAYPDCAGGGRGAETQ
# Summary of the method: as §1
# ELF3 = target: T5, ELF3 (Homo sapiens, UniProt P78545 1-371); conditions: protein: recombinant; tags: N-terminal GST; dsDNA, one strand shown
# T5 sequence: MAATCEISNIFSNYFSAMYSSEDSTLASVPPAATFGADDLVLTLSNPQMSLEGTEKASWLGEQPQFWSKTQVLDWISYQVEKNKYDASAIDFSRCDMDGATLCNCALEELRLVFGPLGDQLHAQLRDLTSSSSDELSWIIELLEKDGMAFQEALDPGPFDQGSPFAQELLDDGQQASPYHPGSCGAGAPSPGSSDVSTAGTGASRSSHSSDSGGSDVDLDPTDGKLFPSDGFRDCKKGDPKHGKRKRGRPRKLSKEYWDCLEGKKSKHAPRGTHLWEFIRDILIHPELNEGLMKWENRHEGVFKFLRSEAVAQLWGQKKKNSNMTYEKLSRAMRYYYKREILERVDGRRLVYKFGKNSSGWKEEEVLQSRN
# Summary of the method: as §1
# CRX = CRX (Homo sapiens, UniProt O43186 1-299); conditions: protein: recombinant; tags: N-terminal GST; dsDNA, one strand shown
# Chain of CRX (O43186 whole entry): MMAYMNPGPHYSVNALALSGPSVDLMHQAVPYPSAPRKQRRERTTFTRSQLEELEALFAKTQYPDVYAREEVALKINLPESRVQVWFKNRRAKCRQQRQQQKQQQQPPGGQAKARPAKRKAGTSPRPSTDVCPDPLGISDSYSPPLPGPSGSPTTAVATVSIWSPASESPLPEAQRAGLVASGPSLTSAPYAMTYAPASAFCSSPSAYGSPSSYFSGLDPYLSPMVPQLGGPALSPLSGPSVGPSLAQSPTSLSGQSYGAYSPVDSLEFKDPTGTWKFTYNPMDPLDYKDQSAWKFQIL
# Summary of the method: as §1
# ETV1 = ETV1 (Homo sapiens, UniProt P50549 1-477); conditions: protein: recombinant; tags: N-terminal GST; dsDNA, one strand shown
# Chain of ETV1 (P50549 whole entry): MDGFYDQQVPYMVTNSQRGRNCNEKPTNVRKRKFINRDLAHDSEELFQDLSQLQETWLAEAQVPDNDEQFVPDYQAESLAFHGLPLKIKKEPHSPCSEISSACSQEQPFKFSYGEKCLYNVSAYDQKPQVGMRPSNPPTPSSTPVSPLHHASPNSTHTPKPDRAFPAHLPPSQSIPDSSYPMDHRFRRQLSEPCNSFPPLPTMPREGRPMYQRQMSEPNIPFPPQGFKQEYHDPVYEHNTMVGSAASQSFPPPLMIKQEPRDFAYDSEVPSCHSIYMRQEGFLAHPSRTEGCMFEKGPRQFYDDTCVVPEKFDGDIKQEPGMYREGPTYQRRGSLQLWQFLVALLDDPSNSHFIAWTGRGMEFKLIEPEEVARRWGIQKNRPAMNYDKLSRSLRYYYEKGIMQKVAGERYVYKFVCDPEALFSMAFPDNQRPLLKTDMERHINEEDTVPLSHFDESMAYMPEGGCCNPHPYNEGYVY
# Summary of the method: as §1
# ERF = target: T6, ERF (Homo sapiens, UniProt P50548 1-548); conditions: protein: recombinant; tags: N-terminal GST; dsDNA, one strand shown
# T6 sequence: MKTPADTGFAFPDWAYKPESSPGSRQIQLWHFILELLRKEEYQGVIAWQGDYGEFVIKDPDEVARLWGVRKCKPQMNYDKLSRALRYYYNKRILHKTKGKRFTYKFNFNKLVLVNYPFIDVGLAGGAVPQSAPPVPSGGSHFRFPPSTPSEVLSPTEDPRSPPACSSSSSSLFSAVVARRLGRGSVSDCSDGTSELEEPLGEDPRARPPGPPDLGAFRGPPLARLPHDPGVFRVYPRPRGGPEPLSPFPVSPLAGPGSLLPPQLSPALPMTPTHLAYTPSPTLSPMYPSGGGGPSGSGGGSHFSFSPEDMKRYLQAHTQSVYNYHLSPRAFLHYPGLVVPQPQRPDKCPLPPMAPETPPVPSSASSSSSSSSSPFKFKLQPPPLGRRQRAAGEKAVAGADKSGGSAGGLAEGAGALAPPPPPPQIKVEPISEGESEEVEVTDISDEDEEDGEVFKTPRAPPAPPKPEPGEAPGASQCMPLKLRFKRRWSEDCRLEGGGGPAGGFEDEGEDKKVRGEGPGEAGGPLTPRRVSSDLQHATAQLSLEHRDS
# Summary of the method: as §1
# ETV3L = target: T7, ETV3L (Homo sapiens, UniProt Q6ZN32 1-361); conditions: protein: recombinant; tags: N-terminal GST; dsDNA, one strand shown
# T7 sequence: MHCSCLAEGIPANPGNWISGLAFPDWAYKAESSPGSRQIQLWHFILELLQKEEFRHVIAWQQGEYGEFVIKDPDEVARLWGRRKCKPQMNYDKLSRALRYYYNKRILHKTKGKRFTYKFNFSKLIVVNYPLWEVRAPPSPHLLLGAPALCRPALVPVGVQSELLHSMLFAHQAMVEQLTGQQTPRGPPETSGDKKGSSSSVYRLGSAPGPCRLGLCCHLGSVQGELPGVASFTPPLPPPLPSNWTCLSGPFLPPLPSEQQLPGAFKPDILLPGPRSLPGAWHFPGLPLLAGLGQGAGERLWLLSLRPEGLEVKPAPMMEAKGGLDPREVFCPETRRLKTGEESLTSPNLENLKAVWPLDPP
# Summary of the method: as §1
# ETS2 = target: T8, ETS2 (Homo sapiens, UniProt P15036 1-469); conditions: protein: recombinant; tags: N-terminal GST; dsDNA, one strand shown
# T8 sequence: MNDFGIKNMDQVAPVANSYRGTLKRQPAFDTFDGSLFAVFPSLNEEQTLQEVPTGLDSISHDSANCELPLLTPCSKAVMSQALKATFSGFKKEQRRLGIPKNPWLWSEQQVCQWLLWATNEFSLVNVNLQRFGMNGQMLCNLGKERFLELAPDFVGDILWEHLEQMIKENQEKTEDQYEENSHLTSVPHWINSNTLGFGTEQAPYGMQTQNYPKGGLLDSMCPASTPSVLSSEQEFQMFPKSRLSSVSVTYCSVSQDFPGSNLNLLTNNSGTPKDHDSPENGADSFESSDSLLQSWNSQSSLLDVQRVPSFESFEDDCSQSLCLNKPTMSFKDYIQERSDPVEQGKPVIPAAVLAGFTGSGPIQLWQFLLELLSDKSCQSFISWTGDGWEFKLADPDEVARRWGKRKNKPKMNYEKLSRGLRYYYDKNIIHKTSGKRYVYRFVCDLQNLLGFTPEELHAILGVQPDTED
# Summary of the method: as §1
# SPDEF = target: T9, SPDEF (Homo sapiens, UniProt O95238 1-335); conditions: protein: recombinant; tags: N-terminal GST; dsDNA, one strand shown
# T9 sequence: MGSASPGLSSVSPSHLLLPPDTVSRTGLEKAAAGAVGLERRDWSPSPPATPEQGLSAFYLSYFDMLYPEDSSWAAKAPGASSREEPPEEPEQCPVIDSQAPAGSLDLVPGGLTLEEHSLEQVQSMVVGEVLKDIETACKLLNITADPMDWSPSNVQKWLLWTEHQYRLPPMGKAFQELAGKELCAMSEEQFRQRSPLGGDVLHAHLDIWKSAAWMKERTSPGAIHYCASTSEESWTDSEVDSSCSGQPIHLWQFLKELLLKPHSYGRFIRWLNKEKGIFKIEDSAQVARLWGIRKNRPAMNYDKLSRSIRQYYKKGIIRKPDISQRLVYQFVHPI
# Summary of the method: as §1
# ETV7 = target: T10, ETV7 (Homo sapiens, UniProt Q9Y603 1-341); conditions: protein: recombinant; tags: N-terminal GST; dsDNA, one strand shown
# T10 sequence: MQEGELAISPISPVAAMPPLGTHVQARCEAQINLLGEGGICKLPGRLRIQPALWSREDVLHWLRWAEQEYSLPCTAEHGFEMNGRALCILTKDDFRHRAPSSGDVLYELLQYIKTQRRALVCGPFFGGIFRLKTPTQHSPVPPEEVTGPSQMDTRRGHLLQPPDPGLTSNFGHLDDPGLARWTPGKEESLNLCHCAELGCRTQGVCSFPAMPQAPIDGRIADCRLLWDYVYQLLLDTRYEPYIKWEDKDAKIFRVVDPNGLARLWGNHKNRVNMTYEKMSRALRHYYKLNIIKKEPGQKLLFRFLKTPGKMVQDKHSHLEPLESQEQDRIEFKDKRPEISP
# Summary of the method: as §1
# ELF5 = target: T11, ELF5 (Homo sapiens, UniProt Q9UKW6-2 1-255); conditions: protein: recombinant; tags: N-terminal GST; dsDNA, one strand shown
# T11 sequence: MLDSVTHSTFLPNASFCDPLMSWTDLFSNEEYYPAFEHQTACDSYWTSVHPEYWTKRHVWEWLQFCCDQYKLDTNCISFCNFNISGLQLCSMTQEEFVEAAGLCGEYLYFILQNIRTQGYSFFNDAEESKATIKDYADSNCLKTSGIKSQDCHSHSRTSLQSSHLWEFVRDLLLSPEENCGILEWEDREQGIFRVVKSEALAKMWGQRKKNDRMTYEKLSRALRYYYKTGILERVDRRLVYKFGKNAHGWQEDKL
# Summary of the method: as §1
# ETV3 = target: T12, ETV3 (Homo sapiens, UniProt P41162-2 1-143); conditions: protein: recombinant; tags: N-terminal GST; dsDNA, one strand shown
# T12 sequence: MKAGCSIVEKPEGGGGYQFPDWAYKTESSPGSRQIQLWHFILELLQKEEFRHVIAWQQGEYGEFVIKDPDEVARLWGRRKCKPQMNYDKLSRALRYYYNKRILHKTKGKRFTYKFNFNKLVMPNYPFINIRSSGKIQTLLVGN
# Summary of the method: as §1
# ETV6 = ETV6 (Homo sapiens, UniProt P41212 1-452); conditions: protein: recombinant; tags: N-terminal GST; dsDNA, one strand shown
# Chain of ETV6 (P41212 whole entry): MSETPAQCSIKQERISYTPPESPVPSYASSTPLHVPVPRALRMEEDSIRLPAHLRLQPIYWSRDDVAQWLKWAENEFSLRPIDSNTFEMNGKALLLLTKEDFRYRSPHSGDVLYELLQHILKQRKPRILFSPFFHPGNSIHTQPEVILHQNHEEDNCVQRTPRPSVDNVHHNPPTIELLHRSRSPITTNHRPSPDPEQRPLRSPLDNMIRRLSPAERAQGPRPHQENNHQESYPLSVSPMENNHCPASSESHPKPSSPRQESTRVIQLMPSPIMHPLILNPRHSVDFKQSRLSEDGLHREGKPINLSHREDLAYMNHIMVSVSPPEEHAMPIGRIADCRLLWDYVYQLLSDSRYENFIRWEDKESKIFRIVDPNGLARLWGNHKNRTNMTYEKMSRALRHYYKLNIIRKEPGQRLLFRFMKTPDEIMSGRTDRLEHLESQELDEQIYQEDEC
# Summary of the method: as §1
sequence,measurement,setting,value
GTCCTA,binding signal,FEV,"1.07 fold enrichment (6-mer frequency, TF over GST control)"
same,binding signal,ETV5,"1.16 fold enrichment (6-mer frequency, TF over GST control)"
same,binding signal,HSF1,"1.03 fold enrichment (6-mer frequency, TF over GST control)"
same,binding signal,SPIC,"1.16 fold enrichment (6-mer frequency, TF over GST control)"
same,binding signal,ELF4,"1.18 fold enrichment (6-mer frequency, TF over GST control)"
same,binding signal,ELK4,"1.13 fold enrichment (6-mer frequency, TF over GST control)"
same,binding signal,ETV2,"1.31 fold enrichment (6-mer frequency, TF over GST control)"
same,binding signal,ELF3,"1.2 fold enrichment (6-mer frequency, TF over GST control)"
same,binding signal,CRX,"1.06 fold enrichment (6-mer frequency, TF over GST control)"
same,binding signal,ETV1,"1.12 fold enrichment (6-mer frequency, TF over GST control)"
same,binding signal,ERF,"1.32 fold enrichment (6-mer frequency, TF over GST control)"
same,binding signal,ETV3L,"1.12 fold enrichment (6-mer frequency, TF over GST control)"
same,binding signal,ETS2,"1.11 fold enrichment (6-mer frequency, TF over GST control)"
same,binding signal,SPDEF,"1.29 fold enrichment (6-mer frequency, TF over GST control)"
same,binding signal,ETV7,"1.29 fold enrichment (6-mer frequency, TF over GST control)"
same,binding signal,ELF5,"1.14 fold enrichment (6-mer frequency, TF over GST control)"
same,binding signal,ETV3,"1.25 fold enrichment (6-mer frequency, TF over GST control)"
same,binding signal,ETV6,"1.13 fold enrichment (6-mer frequency, TF over GST control)"
